The panel holds about 79,000 compounds, 15% with a hit somewhere; the sample as a whole holds those more often. A number with no mark means an inactive call. Active and inactive are the calls of the source. Cut-off read from the data, not from the text of the source: active = growth inhibition above about 70%; inactive = the rest.
Columns and labels:
[1] = NCI Yeast Anticancer Drug Screen. Data for the rad50 strain (AID 155);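 note: 0% = growth of vehicle-only cultures of the same strain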; conditions: S. cerevisiae rad50 strain growth inhibition; at 50.0 µM; stronger effect = higher value
Outline: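 Readout: growth inhibition relative to vehicle-treated cultures. Compound exposure was carried out in a genetically defined yeast strain deficient in DNA damage repair.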

[2] = NCI Yeast Anticancer Drug Screen. Data for the mec2-1 strain (AID 157); conditions: S. cerevisiae mec2-1 strain, at 50.0 µM, stronger effect = higher value
Outline: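 mec2-1 yeast strain, carrying an alteration in DNA damage repair or cell cycle control, was exposed to compounds; growth inhibition was measured relative to vehicle-treated controls.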

[3] = NCI Yeast Anticancer Drug Screen. Data for the sgs1 mgt1 strain (AID 161);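 note: 0% = growth of cultures given vehicle only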; conditions: S. cerevisiae sgs1 mgt1 strain, at 50.0 µM, stronger effect = higher value
Outline: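 Growth of a repair-deficient yeast mutant was monitored after compound treatment and expressed as inhibition relative to vehicle-treated cultures.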

[4] = NCI Yeast Anticancer Drug Screen. Data for the cln2 rad14 strain (AID 165);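 note: 0% = growth equal to vehicle treated cultures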; conditions: S. cerevisiae cln2 rad14 strain, at 50.0 µM, stronger effect = higher value
Outline: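 Yeast carrying cln2 and rad14 alterations (cell cycle control and DNA damage repair) were exposed to compounds. Growth inhibition was measured against vehicle-treated controls.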

[5] = NCI Yeast Anticancer Drug Screen. Data for the bub3 strain (AID 167); conditions: S. cerevisiae bub3 mutant strain, at 50.0 µM, stronger effect = higher value
Outline: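 Readout: yeast growth inhibition, expressed relative to vehicle-only wells. The test organism is a mutant strain from a panel with lesions in DNA repair or checkpoint genes.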

[6] = NCI Yeast Anticancer Drug Screen. Data for the mlh1 rad18 strain (AID 175); conditions: S. cerevisiae mlh1 rad18 strain growth inhibition; at 50.0 µM; stronger effect = higher value
Outline: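 Growth inhibition of the yeast strain was measured after compound exposure and expressed relative to vehicle-treated controls. The strain carries defined defects in DNA damage repair.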

Row | Compound | growth inhibition [1] | growth inhibition [2] | growth inhibition [3] | growth inhibition [4] | growth inhibition [5] | growth inhibition [6]
1 | CCOP(=O)(OCC)/C(C#N)=C/c1ccccc1 | 19.2% | -23.1% | -8.95% | -33.8% | -11.3% | 19.6%
2 | COc1cc(C2c3cc4c(cc3OC(C)(O)C2C)OCO4)cc(OC)c1OC (configuration not stated) | 8.8% | -1.15% | 9.85% | -25.4% | -16.9% | 15.2%
3 | S=C(N=Nc1ccccc1)NNc1ccccc1.[Cu+2] | -17.4% | -28.8% | -30% | 1.8% | 5.75% | -15.2%
4 | [N-]=[N+]=[N-] | 6.75% | 5.75% | 15% | -3.05% | 18% | -13.7%
5 | Cc1nc2ccccc2c(=O)n1-c1ccccc1Br | 7.35% | -13.7% | -6.7% | 12.4% | 10.2% | 2.2%
6 | O=[N+]([O-])c1ccc2nc(-c3ccc(S(=O)(=O)F)cc3)cc(Cl)c2c1 | -19.1% | 16.9% | 4.45% | -12.4% | 13.3% | -9.9%
7 | O=S1(F)=NP(N2CC2)(N2CC2)=NP(N2CC2)(N2CC2)=N1 (configuration not stated) | 22.6% | -3.15% | -9.7% | 6.6% | -19.6% | -39.9%
8 | NC(=O)Cc1ccccc1 | -17.1% | -14.9% | -6.55% | 8.75% | -2.45% | 24.9%
9 | [Cl][Hg][Cl].c1ccc(N=P(c2ccccc2)(c2ccccc2)c2ccccc2)cc1 | 99.7% (active) | 99.8% (active) | 99.8% (active) | 99.5% (active) | 99.3% (active) | 99.6% (active)
10 | CC1=C(C)C(=O)OC(C(C)(O)C2(O)CCC3(O)C4CC(Cl)C5(O)C(O)C=CC(=O)C5(C)C4CCC32C)C1 (configuration not stated) | 7.8% | -37.3% | -18.7% | -3.2% | -15.9% | -52.2%
11 | CC(=O)OCC1OC(S[As](C)C)C(OC(C)=O)C(OC(C)=O)C1OC(C)=O (configuration not stated) | -2.85% | 13.8% | -8.3% | 10.9% | 6.4% | 36.8%
12 | COc1ccccc1CN1CCN(Cc2ccccc2OC)C1c1ccc(N(CCCl)CCCl)cc1 | -9.8% | -9.05% | -14.7% | -32.5% | -1.9% | -4.1%
13 | O=[N+]([O-])c1ccccc1CBr | 52.8% | 34.5% | 57% | 34.9% | 33.5% | 42%
14 | COc1ccc(CCF)cc1 | -4.95% | 4% | -0.7% | -9.85% | 4.4% | -3.85%
15 | CC1(C)c2ccccc2C(c2ccccc2)(c2ccccc2)[N+]1(C)C | 63.4% | 33.7% | 52.2% | 21.7% | 22.2% | 49%
16 | COc1cc(O)c2c(O)c3c(=O)cc(C)oc3cc2c1 | -9.75% | -6.2% | 20.6% | 12.6% | -1.95% | -5.35%
17 | CNC(Cc1ccccc1)c1cccc(OC)c1O (configuration not stated) | -7.55% | -25.6% | -53.6% | -28.4% | -14.2% | -10.8%
18 | COc1cc(C2c3cc4c(cc3OC(O)C2C)OCO4)cc(OC)c1O (configuration not stated) | -13.2% | -49.9% | -23.9% | 8.25% | -2.9% | -5.75%
19 | Oc1ccccc1C=NC1CCCCC1N=Cc1ccccc1O.[Ni] (configuration not stated) | 18.7% | 4.05% | 7.9% | -8.6% | -0.55% | -10.4%

Row | Compound | growth inhibition [1] | growth inhibition [2] | growth inhibition [3] | growth inhibition [4] | growth inhibition [5] | growth inhibition [6]
20 | O=C(O)C(O)c1ccc(Cl)cc1 (configuration not stated) | 17.7% | -0.65% | -14.8% | -15.1% | 16.1% | 11.2%
21 | O=CC1(c2ccccc2)CCNCC1 | -0.95% | 3.85% | 15.5% | 6.35% | 0.85% | 8.85%
22 | C1=CC2C=CC(C=C1)[PH+]2c1ccccc1.[C-]#[O+].[C-]#[O+].[C-]#[O+].[C-]#[O+].[C-]#[O+].[Cr] (configuration not stated) | -30.4% | 2.1% | -9.25% | 21.4% | -2.15% | -9.35%
23 | O=C1CN=C(c2ccccc2)c2ccncc2N1 | 4.15% | 4.5% | 12.6% | 19.1% | 5.35% | 28.6%
24 | C[C@]12CC[C@H]3[C@@H](CCC4=CC(=O)CC[C@@]43C)[C@]1(O)CC[C@]2(O)C(=O)CO | 11.2% | -12.6% | -30.4% | -2.05% | -17.3% | -9.1%
25 | O=c1n(CC2CO2)c2ccccc2n1CC1CS1 (configuration not stated) | -7.4% | -36% | 7% | -12.8% | -41.4% | 1.7%
26 | O=C(NC1=NN(Cc2ccccc2)C(=O)C1)c1ccc(S(=O)(=O)F)cc1 | -0.35% | -14.9% | 19.6% | 9.55% | 9.8% | 11.6%
27 | COc1cc2c(cc1OC)-c1c3c(cc4c1[C@H](C2)N(C)CC4)OCO3 | -5% | -7.7% | -19.8% | 6.75% | -14.2% | -25.5%
28 | C[C@]12CC[C@@H](O)C[C@H]1[C@@H](O)C[C@@H]1[C@@H]2CC[C@]2(C)C(=O)CC[C@@H]12 | -17.4% | -4.35% | 3.05% | -17.1% | 25.7% | -11.1%
29 | CC1CCCCN1 (configuration not stated) | 5.35% | -1% | -9.85% | 10.2% | 13.5% | 2.85%
30 | CCOc1ccccc1C=C(C#N)C#N | -2.25% | 6% | 19.1% | 12.2% | 1.75% | -4.15%
31 | C[C@H](O)CCC(=O)c1ccoc1 | -5.65% | -2.6% | -22.1% | 6.2% | -22.1% | -14.1%
32 | NC(=O)c1cc([N+](=O)[O-])c([N+](=O)[O-])cc1N(CCCl)CCCl | 14.4% | 8.95% | 27.2% | 0.4% | -3.8% | 13.3%
33 | N#CCCCCN=[N+]=[N-] | -4% | 27.1% | -12.6% | 3.25% | 20.4% | -8.35%
34 | CC(Oc1ccc([N+](=O)[O-])cc1Cl)C(=O)Nc1ccc(S(=O)(=O)F)cc1 (configuration not stated) | -12.8% | -14.4% | -9.4% | 4% | 0.2% | -12.6%
35 | CC(Cl)CN1CCCCC1 (configuration not stated) (tested in a mixture with another compound) | 15.2% | 1.25% | 23.8% | 7.75% | 3.2% | 17.9%
36 | O=C(C/C(=N/O)C(=O)NC1=C(Cl)C(=O)c2ccccc2C1=O)CC(c1ccccc1)c1c(O)c2ccccc2oc1=O (configuration not stated) | 39.5% | 81.1% (active) | 82.5% (active) | 76.8% (active) | 84.7% (active) | 87.6% (active)
37 | CC(=O)C1(O)CCC2(O)C3(O)CC=C4CC(O)CCC4(C)C3CC(OC(=O)c3ccc(O)cc3)C12C (configuration not stated) | 8.5% | 2.85% | -12.8% | -1.7% | -1.6% | -50.4%

Source: PubChem BioAssay (NCI)
